Results reported in PubChem BioAssay (NCATS).
Values joined by “and” are separate entries in the source; they are usually repeats but may differ in a detail not shown here. Equal values may be shown once. Inconclusive results are not listed. Unmarked numbers belong to inactive results. Active and inactive are the calls of the source. Calls follow the shape of the dose curve; as a rule, active = well fitted activation curve with a large enough effect; inconclusive = small, poorly fitted or top-dose-only effect; inactive = no such curve, though single readings can be large or run the other way. Residues, ends and D or L forms follow the SMILES beside them.

Each compound was assayed against Cellular tumor antigen p53 (Homo sapiens) (UniProt P04637) (assay: Primary qHTS for small molecule compounds that upregulate eGFP-tagged delta133p53alpha (in N-terminal) cells. (AID 2060322; also: nearly all actives have a fitted effect of over 75% in size;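 as to activation: cells pre-induced with doxycycline then dosed without doxycycline; series mostly up to about 56 µM; 0% = DMSO vehicle and 100% = reference activator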)). Conditions: NCI-H358 eGFP-delta133p53alpha fluorescence, 24 h; activation: active compounds read high.
Cellular tumor antigen p53 (Homo sapiens), sequence (P04637 whole entry, looked up): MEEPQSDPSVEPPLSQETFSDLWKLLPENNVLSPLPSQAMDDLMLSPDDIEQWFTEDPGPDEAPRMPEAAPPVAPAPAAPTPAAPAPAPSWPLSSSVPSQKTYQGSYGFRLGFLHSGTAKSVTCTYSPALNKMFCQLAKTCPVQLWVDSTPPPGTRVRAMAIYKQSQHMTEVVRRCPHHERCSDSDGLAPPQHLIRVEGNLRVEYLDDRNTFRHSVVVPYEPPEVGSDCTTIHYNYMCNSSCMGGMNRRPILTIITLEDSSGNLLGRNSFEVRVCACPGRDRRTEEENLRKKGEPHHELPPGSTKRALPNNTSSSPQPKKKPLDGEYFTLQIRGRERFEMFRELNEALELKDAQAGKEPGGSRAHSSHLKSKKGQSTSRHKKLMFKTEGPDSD
Outline: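 NCI-H358 cells pre-induced 24 h with 10 ng/ml doxycycline for eGFP-delta133p53alpha, plated dox-free and exposed 24 h at 37C to titrated compounds. Fixed, Hoechst-stained; gated GFP peak intensity by laser scanning cytometry, normalized to DMSO (0%) and 57.5 uM 5-azacytidine (100%).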
Potency is read from the fitted curve at half-maximal effect.

SMILES | activation | Potency
COc1ccc2c(c1)c(CC(=O)OCC(=O)O)c(C)n2C(=O)c1ccc(Cl)cc1 | -15.1% and 5.95% | –
O=S(c1cc(Cl)cc(Cl)c1O)c1cc(Cl)cc(Cl)c1O | -0.565% | –
Nc1ccc2c(c1)CN1C(=O)c3ccccc3C1=N2 | – | 0.0601 µM (active)
C#C[C@]1(O)CC[C@@H]2[C@@H]3CCC4=CC(=O)CC[C@@H]4[C@H]3CC[C@@]21CC | 25.3% | –
NNc1nnc(NN)c2ccccc12 | -35.1% | –
CCCCCC[C@@H](CCC)C(=O)O | -13.4% | –
NS(=O)(=O)c1cc2c(cc1C(F)(F)F)NCNS2(=O)=O | 6.21% | –
CO[C@@H]1[C@@H](O[C@@H]2O[C@H](C)[C@@H](O[C@H]3C[C@@](C)(O)[C@@H](O)[C@H](C)O3)[C@H](N(C)C)[C@H]2O)[C@@H](CC=O)C[C@@H](C)[C@@H](O[C@@H]2CC[C@H](N(C)C)[C@@H](C)O2)/C=C/C=C/C[C@@H](C)OC(=O)C[C@H]1OC(C)=O | -19.8% | –
Cn1cc(C2=C(c3cn(CCCN)c4ccccc34)C(=O)NC2=O)c2ccccc21 | – | 24.3 µM (active)
CN(C)CC[C@H](c1ccc(Cl)cc1)c1ccccn1 | 26.7% | –
CCN1CCN(C(=O)N[C@H](C(=O)N[C@@H]2C(=O)N3C(C(=O)O)=C(CSc4nnnn4C)CS[C@@H]23)c2ccc(O)cc2)C(=O)C1=O | 19.4% | –
O=C1c2ccccc2C(=O)c2c1ccc(O)c2O | -14.2% | –
CC[C@@]1(O)C(=O)OCc2c1cc1n(c2=O)Cc2c-1nc1ccccc1c2/C=N/OC(C)(C)C | – | 0.0978 µM (active)
O=C(O)/C=C\C(=O)O | -25.4% | –
Cc1ccc(-c2ccccc2C#N)cc1 | -11.9% | –
Cc1c(F)cc2c(=O)c(C(=O)O)cn3c2c1CCC3C (stereo not given) | 16.7% | –
COC(=O)c1nc(Cl)c(Cl)nc1N | – | 27.6 µM (active)
Cc1ncc(CSSCc2cnc(C)c(O)c2CO)c(CO)c1O | -22% | –
CC(C)[C@@H]1CC[C@@H](C)CC1=O | 16.4% | –
O=C(C=Cc1cccc(S(=O)(=O)Nc2ccccc2)c1)NO | 49% | –

SMILES | activation | Potency
CNc1nc(-c2ccc3c(N)n[nH]c3c2)cc(N2C[C@@H](C(=O)NC3CCCCC3)CC[C@@H]2C)n1 | -21.3% | –
O=C(NCc1ccccc1)[C@H](Cc1ccccc1)NC(=O)[C@@H]1O[C@@H]1C(=O)NCCc1ccc(O)cc1 | 16.6% | –
CCCCCCCC(=O)[O-].CCCCCCCC(=O)[O-].[Zn+2] | 14.1% | –
Cc1c(NC(C)C)c(=O)n(-c2ccccc2)n1C | 11.7% | –
COc1cc2nc(Cl)nc(N)c2cc1OC | -37.9% | –
COc1ccccc1N1CCN(CC(O)COc2cc(OC)c(OC)c(OC)c2)CC1 (stereo not given) | -6.21% | –
O=C(O)c1ccccc1S | 19.8% | –
COCCc1ccccn1 | 15.1% | –
COc1cc(NC(C)CCCN)c2ncccc2c1 (stereo not given) | – | 24.6 µM (active)
O=C1OC(CN2CCOCC2)CN1/N=C/c1ccc([N+](=O)[O-])o1 (stereo not given) | 5.02% | –
CC(=O)N[C@@H](CO)C(=O)N[C@@H](CC(=O)O)C(=O)N[C@@H](CCCCN)C(=O)N1CCC[C@H]1C(=O)O (Ac-SDKP-OH) | -24.3% | –
CC[C@H](CC[C@@H](C)[C@H]1CC[C@H]2[C@@H]3CC=C4C[C@@H](O)CC[C@]4(C)[C@@H]3CC[C@]12C)C(C)C | -21.3% | –
CO/N=C(\C(=O)O)c1csc(NC(=O)CCl)n1 | -17.5% | –
CCOC(=O)C(C#N)=C(c1ccccc1)c1ccccc1 | -3.35% | –
O=S1(=O)c2cccc3cccc(c23)N1CCCN1CCN(c2ccc(F)cc2)CC1 | 8.47% | –
CC(C)(C)c1ccc(C(=O)CCCCl)cc1 | 3.95% | –
CC=C(C(=CC)c1ccc(O)cc1)c1ccc(O)cc1 | -4.09% | –
Cc1ccc(C(=O)NCCCCCC(=O)Nc2ccccc2N)cc1 | 11.2% | –
O=C(O)Cc1cccc2ccccc12 | 1.67% and -33.3% | –
Cc1cc(O)c(C(C)C)cc1Cl | -0.565% | –
